Compound activity (PubChem BioAssay)
HER2 expr 66K – lowers expression of human Her2 kinase; HER2 level % of control, % at 10 µM; AID 645; P04626; SKBR-3 HER2 protein level, AlphaScreen, 18-24 h; hits give low values; actives 0.69% (n = 65,000);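 active = HER2 level under 5% of the carrier-only control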;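 note: 100% = DMSO carrier and 0% = 500 nM PU-H71 HSP90 inhibitor; lower value means stronger loss of Her2 protein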
Hsp90 block – displaces geldanamycin probe from tumor Hsp90. NCI-N417 lysate Hsp90, Cy3B-geldanamycin FP displacement. inhibition, % at 30 µM. actives 0.35% (n = 64,000). P07900;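 active = inhibition above 50%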;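 note: 0% = tracer plus lysate wells and 100% = tracer alone without lysate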
MT1-MMP txn act – activates MT1-MMP transcription. HT1080 MT1-MMP promoter luciferase reporter, luminescence, overnight; hits give high values. activation factor at 10 µM. actives 0.16% (n = 86,000). AID 750;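 active = activation factor of at least 2 for MT1-MMP transcription at 10 µM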
Ec RNAP inh – inhibitors of Escherichia coli RNA polymerase; P0A8V2; E. coli RNA polymerase, fluorescence transcription assay; inhibition, %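 (tested at 10 µM)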; actives 0.2% (n = 62,000); AID 559; in the data active = inhibition above about 20%;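 note: 0% = enzyme without compound and 100% = no enzyme blank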
Target sequence (P0A8V2 whole entry, looked up): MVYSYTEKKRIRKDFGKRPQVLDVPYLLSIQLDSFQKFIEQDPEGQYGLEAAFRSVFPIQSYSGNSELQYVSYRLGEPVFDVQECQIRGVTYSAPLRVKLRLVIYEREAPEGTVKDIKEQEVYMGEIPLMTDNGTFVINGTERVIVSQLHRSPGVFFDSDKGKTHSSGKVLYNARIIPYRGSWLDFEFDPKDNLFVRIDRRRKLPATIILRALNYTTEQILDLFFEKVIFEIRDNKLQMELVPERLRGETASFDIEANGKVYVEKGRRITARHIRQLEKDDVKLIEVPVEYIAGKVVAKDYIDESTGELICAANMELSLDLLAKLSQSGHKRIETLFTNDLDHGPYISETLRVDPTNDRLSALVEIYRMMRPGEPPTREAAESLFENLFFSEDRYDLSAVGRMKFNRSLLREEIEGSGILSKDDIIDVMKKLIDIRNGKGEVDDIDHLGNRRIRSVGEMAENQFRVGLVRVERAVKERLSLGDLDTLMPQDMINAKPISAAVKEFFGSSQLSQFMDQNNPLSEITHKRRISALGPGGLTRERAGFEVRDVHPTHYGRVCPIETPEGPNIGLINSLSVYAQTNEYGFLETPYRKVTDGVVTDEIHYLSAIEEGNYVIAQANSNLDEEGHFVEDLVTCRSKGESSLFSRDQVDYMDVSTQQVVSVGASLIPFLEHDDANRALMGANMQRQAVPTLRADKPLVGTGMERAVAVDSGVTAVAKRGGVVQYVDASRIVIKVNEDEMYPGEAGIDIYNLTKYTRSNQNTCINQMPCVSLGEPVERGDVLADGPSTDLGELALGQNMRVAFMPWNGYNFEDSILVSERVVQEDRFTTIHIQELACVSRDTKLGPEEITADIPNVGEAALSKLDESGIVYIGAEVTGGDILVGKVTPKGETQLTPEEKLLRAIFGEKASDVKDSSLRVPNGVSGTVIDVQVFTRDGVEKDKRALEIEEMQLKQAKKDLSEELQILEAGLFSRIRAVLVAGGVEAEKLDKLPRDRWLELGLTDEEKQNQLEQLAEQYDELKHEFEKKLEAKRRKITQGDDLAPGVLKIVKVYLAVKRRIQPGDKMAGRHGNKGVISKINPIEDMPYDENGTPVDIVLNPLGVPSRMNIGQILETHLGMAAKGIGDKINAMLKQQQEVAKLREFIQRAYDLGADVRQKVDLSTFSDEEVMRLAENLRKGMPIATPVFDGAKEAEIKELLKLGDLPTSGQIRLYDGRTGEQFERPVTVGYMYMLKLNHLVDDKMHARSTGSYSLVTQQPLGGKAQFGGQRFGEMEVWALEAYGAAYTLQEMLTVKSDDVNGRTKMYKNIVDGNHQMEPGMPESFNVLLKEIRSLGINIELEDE
HePTP inh – blocks human HePTP tyrosine phosphatase. recombinant HePTP phosphatase activity, OD absorbance. actives 0.64% (n = 110,000). AID 521. P35236. inhibition, % at 20 µM; in the data active = inhibition above about 50%;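 note: plate controls were vehicle for no effect and reference inhibitor for full effect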
TNAP act mid DEA – activates human TNAP at intermediate phosphate acceptor concentration. P05186. 64,000 tested, under 10 active. purified TNAP, CDP-star luminescence, 100 mM DEA, 30 min; hits give high values; scale: 0 levamisole-inhibited, 1 vehicle-only enzyme. activation factor at 20 µM. AID 813;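 active = activation factor of at least 2 at 20 µM, relative to controls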
Numbers without * were called inactive. In the library only some 1.1% were active in any assay of this set; here they are far more common.

O=C(Nc1ccccc1C(=O)Nc1ccccc1Cl)c1ccco1 was read as HePTP inh 4.
`Cc1cc(C)c(NC(=O)c2c(-c3ccccc3Cl)noc2C)c(C)c1` gave HePTP inh -12.
O=C(/C=C/c1ccco1)NCCCCNC(=O)/C=C/c1ccco1 was read as HePTP inh 103*.
Screening COc1cc(OC)c(OC)cc1C=NNC(=O)Cn1nnc2ccccc21 returned HePTP inh 2.
COc1ccc(-n2c(Cn3c(=O)sc4ccccc43)nnc2SCC(=O)N2CCOCC2)cc1 was read as HER2 expr 66K -17*, Hsp90 block 0, MT1-MMP txn act 1.1, Ec RNAP inh 6, HePTP inh 5 and TNAP act mid DEA 1.
For CC(C)[C@H](NC(=O)OC(C)(C)C)c1nnc(S(=O)(=O)Cc2c(F)cccc2Cl)o1 the results were HER2 expr 66K -13*, Hsp90 block 0, MT1-MMP txn act 0.9, Ec RNAP inh 6, HePTP inh 3 and TNAP act mid DEA 0.9.
Screening N/C(Cc1ccc(Cl)cc1)=N\OC(=O)/C=C/c1ccccc1 returned HePTP inh 3.
COc1cccc(C2CC(=O)Nc3c2ccc2ccccc32)c1OC (stereo unspecified) was read as HePTP inh 2.
For CC(=O)c1sc(NC(=O)c2ccc3c(c2)OCO3)nc1C the results were HePTP inh 103*.
`COCCN1C(=O)C(O)=C(C(C)=O)C1c1ccc(OC)c(OC)c1` (stereo unspecified) gave HER2 expr 66K 92, Hsp90 block 3, MT1-MMP txn act 0.9, Ec RNAP inh 24*, HePTP inh 4 and TNAP act mid DEA 0.9.
O=C(COc1ccccc1F)Nc1nc(-c2cccs2)c(NC(=O)c2ccccc2)s1 was read as HePTP inh -1.
For COc1cccc(/C=C2\C(=O)N(c3cccc(C(=O)O)c3)N=C2C)c1 the results were HePTP inh 66*.
Screening CCCOc1ccc(C(=S)N2CCN(c3cccc(C)c3)CC2)cc1 returned HePTP inh 2.
For Cc1nn(-c2ccccc2)c2c1C(c1ccc(O)cc1)C(C#N)=C(N)O2 (stereo unspecified) the results were HePTP inh 6.
Screening O=C(NCCN1CCOCC1)c1cc(-c2ccc(Br)cc2)nc2ccccc12 returned HePTP inh 104*.
For O=C(NCc1ccccc1Cl)C(=O)NC1CC1 the results were HePTP inh 4.
Screening COc1ccc(OC)c(NC2=NC3(CCCC3)N=C(N)N2)c1 returned HER2 expr 66K 72, Hsp90 block 5, MT1-MMP txn act 1.2, Ec RNAP inh 3, HePTP inh 11 and TNAP act mid DEA 0.9.
`COc1cc2nc(-c3ccc([N+](=O)[O-])cc3)oc(=O)c2cc1OC` gave HePTP inh -6.
O=C1SC(SCc2ccccc2)=N/C1=C\c1ccco1 was read as HER2 expr 66K 75, Hsp90 block -12, MT1-MMP txn act 1.2, Ec RNAP inh 9, HePTP inh -2 and TNAP act mid DEA 0.8.
Screening O=C(O)c1ccccc1O returned MT1-MMP txn act 1.1.
Screening Cc1ccc(NCCCC(=O)N/N=C/c2cccs2)cc1 returned HePTP inh 1.
`CCOC(=O)N1CCC(NC(=O)CSCc2nc(-c3sccc3C)oc2C)CC1` gave HER2 expr 66K 64, Hsp90 block 98*, MT1-MMP txn act 1.1, Ec RNAP inh 5, HePTP inh -5 and TNAP act mid DEA 1.
C=CCn1cnc2c(c1=O)c1nc3ccccc3nc1n2/N=C/c1cc(OC)c(OC)c(OC)c1 was read as HER2 expr 66K -25*, Hsp90 block -3, MT1-MMP txn act 1, Ec RNAP inh 13, HePTP inh 7 and TNAP act mid DEA 0.9.
`CCOc1cc(/C=N/NC(=O)c2cc(C34CC5CC(CC(C5)C3)C4)[nH]n2)ccc1O` gave HePTP inh -4.
`O=C(NCCCn1ccnc1)C(O)(c1ccccc1)c1ccccc1` gave HePTP inh 56*.
For CCCOc1ccc(-c2cc(C(=O)NCCCN3CCOCC3)c3ccccc3n2)cc1 the results were HePTP inh 103*.
For Cc1nn2c(-c3ccco3)nnc2c2ccccc12 the results were HER2 expr 66K -1.1*, Hsp90 block -1, MT1-MMP txn act 1.5, Ec RNAP inh 1, HePTP inh 7 and TNAP act mid DEA 0.9.
For Cc1ccc(C)n1-c1ccc(SCC(=O)O)cc1 the results were HePTP inh 103*.
For CCOC(=O)c1cnc(SC2CC(=O)N(c3ccccc3)C2=O)nc1N (stereo unspecified) the results were MT1-MMP txn act 1.
For C=C(C)COc1ccc2c(-c3ccccc3)cc(=O)oc2c1OCC(=C)C the results were HePTP inh -1.
Screening CC(=O)Nc1c(C)ccc2c1C(C)CC21CCCC1 (stereo unspecified) returned HePTP inh 104*.
Screening O=C(NCc1ccc(Cl)cc1Cl)C(=O)NC1CCCC1 returned HePTP inh 61*.
`Cn1c2ccccc2c2nnc(SCC(=O)NCc3ccco3)nc21` gave HePTP inh 104*.
For O=S(=O)(Cc1ccc(Cl)cc1)Nc1ccc2c(c1)OCO2 the results were Hsp90 block 56*, MT1-MMP txn act 1.4, Ec RNAP inh 9, HePTP inh 7 and TNAP act mid DEA 0.8.
For O=C1Nc2ccccc2C1=Cc1nc2ccccc2c(=O)n1-c1ccccc1[N+](=O)[O-] the results were HePTP inh 1.
CCN1C(=O)/C(=C\c2ccc(-c3ccccc3C(=O)OC)o2)SC1=S was read as HePTP inh 7.
`Oc1ccc(C=Nc2ccc(O)cc2)cc1` gave HePTP inh -4.
`COc1ccc2c(=O)c3c(=O)n(Cc4ccco4)c(-c4ccc(C)cc4)nc3oc2c1` gave HER2 expr 66K 4.8*, Hsp90 block -7, MT1-MMP txn act 1.2, HePTP inh 3 and TNAP act mid DEA 0.9.
